“And” between values parts separate entries of the source, which are not always exact repeats. Equal entries are not always repeated. Structures can show the parent of a compound that is named as a salt. The whole screen tested about 5,800 compounds, of which about 620 (11%) showed activity. Many of the other results were omitted from the sample, so actives are more common in it than they were. A number with no mark means an inactive call.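 The calls were made as follows: active = score above a cut-off or among the top three wells of a plate; in these data no inactive exceeds 0.85.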
Tested on: primary human hepatic stellate cells (donor 1)
Test: scaled lipid accumulation score (0 = DMSO-like, 1 = nortriptyline-like); higher = stronger HSC inactivation (lipid re-accumulation), active = hit call of the paper
Details: 48 h
[1] = library stock concentration: 1 mM
[2] = library stock concentration: 10 mM
[3] = library stock concentration: 3.33 mM

Structure (SMILES): CCCCCC1OC1C/C=C\CCCCCCCC(=O)O (centres undefined) [Leukotoxin B (12,13-EODE)]
- scaled lipid accumulation score (library stock concentration: 100 uM): ≤ -0.021

Structure (SMILES): CCCCCC[C@H]1C(=O)O[C@H](C)[C@H](NC(=O)c2cccc(NC=O)c2O)C(=O)O[C@@H](C)[C@@H]1OC(=O)CC(C)C [Antimycin A]
- scaled lipid accumulation score: 0.274

Structure (SMILES): CCCCC/C=C\C/C=C\C/C=C\C/C=C\CCCC(=O)N(C)C [Arachidonoyl-N,N-dimethyl amide]
- scaled lipid accumulation score [1]: 0.01

Structure (SMILES): CC(N)C(O)c1ccccc1 (centres undefined) [Phenylpropanolamine]
- scaled lipid accumulation score (library stock concentration: 13.2 mM): ≤ 0

Structure (SMILES): CC(N)C(O)c1ccccc1 (centres undefined) [Phenylpropanolamine hydrochloride]
- scaled lipid accumulation score: ≤ 0
- scaled lipid accumulation score (library stock concentration: 10.7 mM): ≤ -0.001

Structure (SMILES): C=C[C@H]1CN2CC[C@H]1C[C@H]2[C@H](OC(=O)OCC)c1ccnc2ccc(OC)cc12 [Quinine ethyl carbonate]
- scaled lipid accumulation score (library stock concentration: 5 mM): ≤ -0.001
- scaled lipid accumulation score [2]: 0.318

Structure (SMILES): CC(C)[C@@]1(NC(=O)[C@@H]2C[C@@H]3c4cccc5[nH]cc(c45)C[C@H]3N(C)C2)O[C@@]2(O)[C@@H]3CCCN3C(=O)[C@H](Cc3ccccc3)N2C1=O [Dihydroergocristine mesylate]
- scaled lipid accumulation score: 0.232
- scaled lipid accumulation score [2]: 0.54

Structure (SMILES): CN1C[C@H](C(=O)N[C@]2(C)O[C@@]3(O)[C@@H]4CCCN4C(=O)[C@H](Cc4ccccc4)N3C2=O)C[C@@H]2c3cccc4[nH]cc(c34)C[C@H]21.CS(=O)(=O)O [Dihydroergotamine methanesulfonate]
- scaled lipid accumulation score [2]: 1.06 (active)

Structure (SMILES): CN1C[C@H](C(=O)N[C@]2(C)O[C@@]3(O)[C@@H]4CCCN4C(=O)[C@H](Cc4ccccc4)N3C2=O)C[C@@H]2c3cccc4[nH]cc(c34)C[C@H]21 [Dihydroergotamine mesylate]
- scaled lipid accumulation score (library stock concentration: 2.9 mM): ≤ 0
- scaled lipid accumulation score [2]: 0.16 and 0.216

Structure (SMILES): CN1C[C@H](C(=O)N[C@]2(C)O[C@@]3(O)[C@@H]4CCCN4C(=O)[C@H](Cc4ccccc4)N3C2=O)C[C@@H]2c3cccc4[nH]cc(c34)C[C@H]21 [Dihydroergotamine tartrate]
- scaled lipid accumulation score: 0.119

Structure (SMILES): FC(F)(F)c1cccc(C2=CCN(CCc3ccc4ccccc4c3)CC2)c1 [Xaliproden hydrochloride]
- scaled lipid accumulation score [2]: 0.229

Structure (SMILES): CC(N)Cc1cnc[nH]1 (centres undefined)
- scaled lipid accumulation score [2]: 0.028

Structure (SMILES): CN1CC[C@]23CCCC[C@H]2[C@H]1Cc1ccc(O)cc13
- scaled lipid accumulation score (library stock concentration: 9.9 mM): ≤ 0

Structure (SMILES): CC(=O)O[C@H]1C[C@@H]2CC[C@@H]3[C@H](CCC4(C)[C@H]3C[C@H]([N+]3(C)CCCCC3)[C@@H]4OC(C)=O)C2(C)C[C@@H]1[N+]1(C)CCCCC1 (some centres undefined) [Pancuronium Br]
- scaled lipid accumulation score (library stock concentration: 3.5 mM): ≤ -0.006

Structure (SMILES): Cc1n[nH]c2ccc(-c3cncc(OC[C@@H](N)Cc4c[nH]c5ccccc45)c3)cc12
- scaled lipid accumulation score (library stock concentration: 400 uM): 1 (active)

Structure (SMILES): Cc1[nH]nc2ccc(-c3cncc(OC[C@@H](N)Cc4c[nH]c5ccccc45)c3)cc12
- scaled lipid accumulation score (library stock concentration: 80 uM): 0.308
- scaled lipid accumulation score (library stock concentration: 2 mM): 0.593
- scaled lipid accumulation score [2]: 0.427

Structure (SMILES): CNC(Cc1c[nH]c2ccccc12)C(=O)O (centres undefined) [Abrine (l)]
- scaled lipid accumulation score [2]: ≤ 0

Structure (SMILES): C[N+]1(C)C2CCC1CC(OC(=O)c1c[nH]c3ccccc13)C2 (centres undefined) [3-Tropanylindole-3-carboxylate methiodide]
- scaled lipid accumulation score [2]: ≤ 0

Structure (SMILES): c1ccc2c(c1)Sc1ccccc1N2CC1CN2CCC1CC2 (centres undefined)
- scaled lipid accumulation score [2]: 1.03 (active)

Structure (SMILES): Cn1cc(C(=O)C(=O)N[C@H]2CN3CCC2CC3)c2ccccc21
- scaled lipid accumulation score [2]: 0.403

Structure (SMILES): O=C(N[C@H]1CN2CCC1CC2)c1ccc(Cl)cc1
- scaled lipid accumulation score [2]: ≤ -0.001 and 0.156

Structure (SMILES): COc1cc2c(cc1OC)[C@@]13CCN4CC5=CCO[C@H]6CC(=O)N2[C@H]1[C@H]6[C@H]5C[C@H]43 [Brucine]
- scaled lipid accumulation score (library stock concentration: 5.1 mM): ≤ 0
- scaled lipid accumulation score [2]: ≤ 0

Structure (SMILES): O=c1c2ccccc2[se]n1-c1ccccc1 [Ebselen] [listing 1 of 3 here]
- scaled lipid accumulation score: 0.867 (active)

Structure (SMILES): O=c1c2ccccc2[se]n1-c1ccccc1
- scaled lipid accumulation score [2]: 1.07 (active)

Structure (SMILES): O=c1c2ccccc2[se]n1-c1ccccc1 [Ebselen] [listing 2 of 3 here]
- scaled lipid accumulation score [1]: ≤ 0

Structure (SMILES): O=c1c2ccccc2[se]n1-c1ccccc1 [Ebselen] [listing 3 of 3 here]
- scaled lipid accumulation score (library stock concentration: 18.2 mM): 0.952 (active)

Structure (SMILES): CNC1=Nc2ccc(Cl)cc2C(c2ccccc2)=[N+]([O-])C1
- scaled lipid accumulation score [2]: 0.036

Structure (SMILES): CCCCC/C=C\C/C=C\C/C=C\C/C=C\CCCCOC(CO)CO [2-Arachidonyl Glycerol ether]
- scaled lipid accumulation score [1]: ≤ 0

Structure (SMILES): COc1ccc2cc(C(C#N)OC(=O)OCC3OC3c3ccccc3)ccc2c1 (centres undefined) [Epoxy Fluor 7]
- scaled lipid accumulation score [1]: 0.009

Structure (SMILES): Cc1cc2c(C(C)C)c(O)c(O)c(C=O)c2c(O)c1-c1c(C)cc2c(C(C)C)c(O)c(O)c(C=O)c2c1O [Gossypol]
- scaled lipid accumulation score: ≤ 0
- scaled lipid accumulation score [3]: 0.016
- scaled lipid accumulation score [2]: 0.824 and 0.57

Structure (SMILES): Cc1cc2c(C(C)C)c(O)c(O)c(C=O)c2c(O)c1-c1c(C)cc2c(C(C)C)c(O)c(O)c(C=O)c2c1O [listing 1 of 2 here]
- scaled lipid accumulation score [3]: ≤ 0
- scaled lipid accumulation score [2]: 0.142

Structure (SMILES): Cc1cc2c(C(C)C)c(O)c(O)c(C=O)c2c(O)c1-c1c(C)cc2c(C(C)C)c(O)c(O)c(C=O)c2c1O [listing 2 of 2 here]
- scaled lipid accumulation score [2]: 0.999 (active)

Structure (SMILES): CC(N)Cc1ccc(O)cc1 (centres undefined) [Hydroxyamphetamine hydrobromide]
- scaled lipid accumulation score [2]: ≤ 0

Structure (SMILES): CC(C)=CCC[C@]1(C)C=Cc2c(O)c3c(c(CC=C(C)C)c2O1)O[C@]12C(=C[C@@H]4C[C@H]1C(C)(C)O[C@@]2(C/C=C(/C)C(=O)O)C4=O)C3=O [Gambogic acid]
- scaled lipid accumulation score [2]: 0.672

Structure (SMILES): CCCCCCC(C)(C)c1cc(OC)c2c(c1)OC(C)(C)[C@@H]1CC=C(C)C[C@@H]21
- scaled lipid accumulation score [1]: ≤ 0

Structure (SMILES): O=C1CSC(c2ccccc2Cl)c2cc(Cl)ccc2N1 (centres undefined)
- scaled lipid accumulation score [2]: ≤ -0.006
- scaled lipid accumulation score (library stock concentration: 15.4 mM): 0.158

Structure (SMILES): CC[C@@]1([C@@H]2O[C@@H]([C@H]3O[C@@](O)(CO)[C@H](C)C[C@@H]3C)C[C@@H]2C)CC[C@H]([C@]2(C)CC[C@]3(C[C@H](O)[C@@H](C)[C@@H]([C@@H](C)[C@@H](OC)[C@H](C)C(=O)O)O3)O2)O1 [Monensin sodium salt]
- scaled lipid accumulation score: 0.541

Structure (SMILES): CC[C@@]1([C@H]2O[C@H]([C@H]3O[C@@](O)(CO)[C@H](C)C[C@@H]3C)C[C@H]2C)CC[C@H]([C@@]2(C)CC[C@]3(C[C@H](O)[C@@H](C)[C@@H]([C@H](C)[C@H](OC)[C@@H](C)C(=O)O)O3)O2)O1 [Monensin sodium]
- scaled lipid accumulation score (library stock concentration: 7.2 mM): 0.508

Structure (SMILES): C=C1[C@H]2C[C@@]3([C@@H]1O)[C@@H](C[C@@H]2O)[C@]12[C@@H]4C[C@H]3[C@H]1N(CC)C[C@]4(C)CC[C@@H]2O [Napelline]
- scaled lipid accumulation score: ≤ 0

Structure (SMILES): NCCC(O)C(=O)NC1CC(N)C(OC2OC(CN)C(O)[C@H](O)[C@@H]2N)[C@H](OC2O[C@H](CO)[C@@H](O)[C@@H]2O)[C@@H]1O (some centres undefined) [Butirosin disulfate salt]
- scaled lipid accumulation score: 0.015

Structure (SMILES): COc1ccc(/C=C\c2cc(OC)cc(OC)c2)cc1 [cis-trismethoxy Resveratrol]
- scaled lipid accumulation score [1]: 0.097

Structure (SMILES): N[C@]1(C(=O)O)CC[C@H](C(=O)O)C1
- scaled lipid accumulation score [2]: 0.035

Structure (SMILES): C[C@H]1O[C@@H](O[C@@H]2C[C@H](O)[C@]3(CO)[C@H]4[C@H](O)C[C@]5(C)[C@H](C6=CC(=O)OC6)CC[C@]5(O)[C@@H]4CC[C@]3(O)C2)[C@@H](O)[C@H](O)[C@H]1O.O.O.O.O.O.O.O.O [Ouabain]
- scaled lipid accumulation score [3]: 1.05 (active)
- scaled lipid accumulation score [2]: 1.06 (active)

Structure (SMILES): C[C@@H]1O[C@@H](O[C@H]2C[C@@H](O)[C@]3(CO)[C@H]4[C@H](O)C[C@]5(C)[C@@H](C6=CC(=O)OC6)CC[C@]5(O)[C@@H]4CC[C@]3(O)C2)[C@H](O)[C@H](O)[C@H]1O.O.O.O.O.O.O.O.O [Strophantine octahydrate]
- scaled lipid accumulation score: 1.02 (active)

Structure (SMILES): CCCCC/C=C\C/C=C\C/C=C\C/C=C\CCCC(=O)Nc1ccc2c(C)cc(=O)oc2c1 [AMC Arachidonoyl Amide]
- scaled lipid accumulation score [1]: 0.06

Structure (SMILES): C/C=C1\C[C@@H](C)[C@](O)(CO)C(=O)OCC2=CCN3CC[C@@H](OC1=O)[C@@H]23 [Retrorsine]
- scaled lipid accumulation score: ≤ 0

Structure (SMILES): COc1c(C[C@@H](C)OC(=O)Oc2ccc(O)cc2)c2c3c(C[C@@H](C)OC(=O)c4ccccc4)c(OC)c(=O)c4c(O)cc(OC)c(c5c(OC)cc(O)c(c1=O)c52)c43 [Calphostin C]
- scaled lipid accumulation score (library stock concentration: 600 uM): 0.094

Structure (SMILES): C=C[C@]12CN(C)[C@@H]3[C@H]4CO[C@H](C[C@H]41)[C@]1(C(=O)Nc4ccccc41)[C@@H]32 [Gelsemine]
- scaled lipid accumulation score: ≤ 0

Structure (SMILES): C=CCc1ccccc1OCC(O)CNC1(C)CCC(C(C)(C)NC(=O)CBr)CC1 (centres undefined) [Bromoacetyl alprenolol menthane]
- scaled lipid accumulation score [2]: ≤ 0

Structure (SMILES): CO[C@@H]1C[C@@H](C[C@H]2CC[C@H](C)[C@H]([C@@H](C)C(=O)O)O2)O[C@]2(O[C@](C)([C@H]3CC[C@@](C)([C@@H]4O[C@@H]([C@H]5O[C@@](O)(CO)[C@H](C)C[C@@H]5C)C[C@@H]4C)O3)C[C@H]2C)[C@@H]1C [Nigericin]
- scaled lipid accumulation score (library stock concentration: 6.9 mM): 0.535

Structure (SMILES): CO[C@H]1CC[C@@H](O[C@H]2C[C@H]([C@]3(C)CC[C@]4(C[C@H](O)[C@@H](C)[C@@H]([C@@H](C)/C=C(\C)C(=O)[C@H](C)C[C@H](C)C(=O)O)O4)O3)O[C@]3(O[C@@H]([C@H]4O[C@@](O)(CO)[C@H](C)C[C@@H]4C)C[C@@H]3C)[C@@H]2C)O[C@@H]1C [Nanchangmycin]
- scaled lipid accumulation score [3]: 1.27 (active)
- scaled lipid accumulation score [2]: 0.663
